In all, about 360,000 compounds went through this assay and about 3,100 (0.86%) were called active. The entries come from a sample that favours actives as a whole. A number with no mark means an inactive call.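 The calls were made as follows: active = inhibition or corrected inhibition above about 18%, plus a signal ratio from 0.5 to 1.5 (limit read from the data, passing the limit was not always enough); inactive = the rest.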
These molecules were tested against Neuropilin-1 (Homo sapiens) (UniProt O14786) (assay: modulators of CendR peptide binding to NRP-1, primary screen, biochemical, fluorescence polarization, uHTS (AID 602438)). Settings: FAM-RPARPAR peptide binding to NRP-1, fluorescence polarization; at 25 µM; hits give high values.
Neuropilin-1 (Homo sapiens), sequence (O14786 whole entry, looked up): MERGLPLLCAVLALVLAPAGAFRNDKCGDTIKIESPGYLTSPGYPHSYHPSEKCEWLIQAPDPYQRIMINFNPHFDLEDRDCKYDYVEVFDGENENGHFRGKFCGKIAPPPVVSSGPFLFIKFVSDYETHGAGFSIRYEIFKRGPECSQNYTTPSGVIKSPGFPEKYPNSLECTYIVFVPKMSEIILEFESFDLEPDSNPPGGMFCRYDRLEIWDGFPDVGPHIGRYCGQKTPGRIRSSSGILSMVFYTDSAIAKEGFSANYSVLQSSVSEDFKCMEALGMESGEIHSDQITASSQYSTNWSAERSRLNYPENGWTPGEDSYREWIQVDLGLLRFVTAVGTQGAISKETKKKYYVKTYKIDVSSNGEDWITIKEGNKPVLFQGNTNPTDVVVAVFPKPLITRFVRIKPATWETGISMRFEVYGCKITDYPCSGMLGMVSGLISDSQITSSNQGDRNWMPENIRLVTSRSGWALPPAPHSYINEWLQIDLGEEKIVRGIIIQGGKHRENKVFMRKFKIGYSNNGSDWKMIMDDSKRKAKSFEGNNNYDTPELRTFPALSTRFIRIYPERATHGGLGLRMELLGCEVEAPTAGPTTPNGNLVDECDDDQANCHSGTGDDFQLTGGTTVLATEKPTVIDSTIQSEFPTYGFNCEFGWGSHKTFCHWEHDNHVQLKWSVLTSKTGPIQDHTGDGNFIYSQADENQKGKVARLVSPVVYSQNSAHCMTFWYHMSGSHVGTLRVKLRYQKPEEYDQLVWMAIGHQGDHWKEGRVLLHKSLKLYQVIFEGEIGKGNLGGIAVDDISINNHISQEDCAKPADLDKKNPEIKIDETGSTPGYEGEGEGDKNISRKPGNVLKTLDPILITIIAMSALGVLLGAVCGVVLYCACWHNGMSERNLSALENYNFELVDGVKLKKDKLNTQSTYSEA

SMILES	inhibition
O=C(c1ccc(N2CCCC2=O)cc1)N1CCN(c2ccc(C(F)(F)F)cc2[N+](=O)[O-])CC1	-0.8%
Cc1ccccc1-c1nnc(SCC(=O)NCc2ccc3c(c2)OCO3)n1C	38.3% (active)
Cc1ccc(S(=O)(=O)/N=C2\C=C(NS(=O)(=O)c3ccc(C)cc3)C(=O)c3ccccc32)cc1	24.8%
COc1ccc(-c2c(C)cc3oc(=O)cc(-c4ccccc4)c3c2C)cc1C=O	34.1% (active)
CCOc1ncccc1C(=O)Nc1ccc(S(=O)(=O)Nc2nc(C)cc(C)n2)cc1	-0.6%
CC(CC(=O)C1C(C)C=CCC1(C)C)NNC(N)=O (stereo not given)	12.3%
O=C(Nc1ccc(Cl)cc1)Nc1ccc(Oc2cccnc2)nc1	3.4%
CCCc1cc(=O)oc2c(C)c(OCC(=O)NCc3ccccn3)ccc12	-1%
COc1ncnc2c1ncn2CCCNCCN1CCOCC1	1%
Cc1n[nH]c(=O)n1-c1ccc(Oc2ccccc2)cc1	20%
CC1(C)C/C(=C(/C#N)C(N)=O)CCO1	51% (active)
N#Cc1ccc(C(=O)Nc2nc(-c3cccs3)c(C(=O)C(F)(F)F)s2)cc1	2.3%
COc1ccc(Cn2c(=O)sc3ccccc32)cc1OC	-6.5%
CCN(CC(=O)Nc1c(F)cccc1F)C(=O)c1ccc(-c2ccc(C(C)=O)cc2)o1	45.1% (active)
O=C(O)c1ccc(NS(=O)(=O)c2ccc3c(c2)C(=O)c2cc(S(=O)(=O)Nc4ccc(C(=O)O)cc4)ccc2-3)cc1	-59.7%
O=C(CS(=O)(=O)c1ccc(C(F)(F)F)cn1)NNC(=O)c1ccccc1	-6.4%
CCc1nc2c(OCc3ccc(C(F)(F)F)cc3)cccn2c1N(C)C(=O)CC(C)C	22.7% (active)
COc1ccc(CN(C)C(C)C(=O)NC2CCCc3ccccc32)cc1 (stereo not given)	-9.8%
CC(C)Oc1ccc(CCC(=O)NNC(=S)NCc2ccccc2)cc1	37.4% (active)
Cc1ccc2c(c1)N(CCCC(=O)NCc1cccnc1)C(=O)CO2	12.9%
CN(C)c1ccc2c(=O)[nH][nH]c(=O)c2c1	11.3%
COc1ccc(S(=O)(=O)c2c[nH]c(=S)[nH]c2=O)cc1Cl	-6%
CC(=O)NC(Cc1c[nH]c2ccccc12)C(=O)NCCc1ccccc1 (stereo not given)	6.7%

SMILES	inhibition
CC(C)NC(=O)c1ccccc1S(=O)c1ccccc1C#N (stereo not given)	-10.3%
CCCCN(C)CCNC(=O)C1CCCN(S(=O)(=O)c2cccc3nsnc23)C1 (stereo not given)	-1.2%
Cc1cc(C(=O)Nc2ccc(C)c(S(=O)(=O)N3CCOCC3)c2)c2ccccc2n1	-3.5%
CCOc1ccc(NC(=O)COc2ccc(C(=O)NC3CCCc4ccccc43)cc2OC)cc1 (stereo not given)	-6.4%
CCCOc1ccc(CNC(=O)C2CCN(c3nn4c(=O)cc(C)nc4s3)CC2)cc1	-7.5%
CCCCCCCCCCOC(=O)C[N+](C)(C)CC1CCCCC1O (stereo not given)	18.2%
CCOC(=O)c1cnn(Cc2ccccc2Cl)c1N	-3.4%
Cc1ccccc1Cn1c(C)c(C(=O)NCc2cccc(C(F)(F)F)c2)sc1=O	-0.6%
Cc1nc(N2CCCC2C(=O)O)c2oc3ccccc3c2n1 (stereo not given)	29.6% (active)
Cc1ccc(S(=O)(=O)C2C(=O)NC3(C)CC2c2ccccc2O3)cc1 (stereo not given)	-9.3%
CC1CCCC(N2CCN(C(=O)c3ccc(F)cc3)CC2)C1 (stereo not given)	1.1%
CCN(CC)P(=O)(C(NC(=O)OC)C(F)(F)C(F)(F)C(F)(F)C(F)F)N(CC)CC (stereo not given)	0.3%
COc1ccc(NC(=O)C2C3CCC(O3)C2C(=O)O)cc1OC (stereo not given)	4.9%
COc1cccc(C2=CC(=O)C[C@H](c3ccc(OC)c(OC)c3)C2)c1	-4.1%
CC1(C(=O)Nc2ccc3c(c2)OCCO3)CN(S(C)(=O)=O)CC(=O)N1Cc1cccc(F)c1 (stereo not given)	-4.8%
OC(CNC1CCCC1)COc1ccc(F)cc1 (stereo not given)	-0.8%
O=C(CN1C(=O)NC(Cc2c[nH]c3ccccc23)C1=O)Nc1ccccc1C(F)(F)F (stereo not given)	-6.7%
Cc1ccc(O)c(NC(=O)c2cc(-c3ccco3)on2)c1	-12.1%
COc1ccccc1C(=O)COC(=O)CNS(=O)(=O)c1ccc(NC(C)=O)cc1	5.5%
COc1cc(OC)c2c(-c3cccc(-c4cccc(N)c4)c3)cc(=O)oc2c1	-8.2%
Cc1sc(NC(=O)C2C3CCC(O3)C2C(=O)O)c(C(=O)OC(C)C)c1-c1ccc(Cl)cc1 (stereo not given)	21% (active)
COCCn1c(SCc2nc3cc(OC)c(OC)cc3c(=O)[nH]2)nnc1-c1ccncc1	14.6%
